In all, about 69,000 compounds went through this assay and about 8,600 (12%) showed an effect of 50% or more. The full list was thinned out, with strong results kept by preference.

This assay concerns Plasmodium berghei. Put plainly: Screen against P. berghei liver stage (PbLuc), transformed with Luciferase, at 10uM. The format is functional, HepG2. The note with it: tested at 10 uM.
Consider `COC(=O)c1ccc(C(=O)NCc2nn(C)c3c2COCC3)cc1`, for which the INHIBITION was 6%.

With `CC(C)(O)CCc1cccc(C(=O)NCc2cnn3cccnc23)c1`, the INHIBITION came to 54.5%.

Regarding `CCOC(=O)[C@H]1CNC[C@@H]1C(=O)OCC`, the INHIBITION turned out to be 0.868%.

As for `Cc1cnc(N)nc1NCCSCc1[nH]cnc1C`, the INHIBITION turned out to be 39.1%.

As to `Cc1nnc(NCC2(c3ccccc3)CC2)c(C#N)c1C`, the INHIBITION was 9.48%.

Consider `COc1ccccc1C1CCN(C(=O)CN2C(=O)OC(C)(C)C2=O)CC1`, for which the INHIBITION was -140%.

For `Cc1nc(C)n(CC2CN(Cc3ccc4c(c3)OCCO4)CCO2)n1` (stereo unspecified), the INHIBITION stood at 1.78%.

For `CN(CCc1ccccc1)C(=O)CN1C(=O)OC[C@@H]1c1ccccc1`, the INHIBITION is given as 36.9%.

In the case of `CCc1ccccc1C(=O)N1CCCC1CC(=O)c1cnn(C)c1` (stereo unspecified), the INHIBITION amounted to 30.6%.

`Cc1cc(NCC(C)C)ccc1C(=O)N(C)C`: the INHIBITION is reported as 21.5%.

Take `Cc1cc(Nc2cnccn2)cc(C2CCCNC2)n1` (stereo unspecified): the INHIBITION is listed as 19.5%.

Regarding `COCC(=O)N1CCC2(CC1)COCCN2CCN(C)C`, the INHIBITION was 0.547%.

Consider `O=C(C1CCOCC1)N1CCC2(CC1)CN(c1ccsc1)C(=O)CO2`, for which the INHIBITION was 74.2%.

Regarding `COc1cc(CCC(=O)NC(C)(C)C)ccc1OCC(F)(F)F`, the INHIBITION came out at -17.4%.

On to `Oc1ccc(N2CCC(Cc3ccccc3)CC2)nn1`, for which the INHIBITION stood at 83.8%.

Take `O=C(c1cnc(-c2noc3cc(N4CCCC4)ccc23)s1)N1CCCC1`: the INHIBITION worked out at 8.31%.

On to `CN(C)C(=O)[C@]12CCCN(CC3CC3)C[C@H]1CN(c1ccccn1)C2`, for which the INHIBITION is listed as 0.618%.

For the compound `Cc1ccc(OCCN(C)C(C)c2cccc(S(N)(=O)=O)c2)cc1` (stereo unspecified), the INHIBITION was determined as -31.8%.

For the compound `Cc1cc(C)n2c(CNCCNc3ccccc3)cnc2n1`, the INHIBITION was determined as -35.2%.

Turning to `O=C(O)[C@@H]1CCN(C(=O)c2ccccn2)[C@@H]1c1ccc(F)cc1`, the INHIBITION came to -8.58%.

On to `Cc1ccc(C(=O)N2CCc3c(CNS(C)(=O)=O)cncc3C2)o1`, for which the INHIBITION is recorded as -3.83%.

As for `CCc1nc(NC2CCCN(C(=O)C3CC3)C2)c2cnn(C)c2n1` (stereo unspecified), the INHIBITION turned out to be 16%.

As to `CN(C)C[C@H]1OC[C@@H]2CCN(C(=O)NCc3cccc(F)c3)C[C@@H]21`, the INHIBITION was determined as 61.9%.

On to `c1cncc(N2CCC3(CCCN(c4ccncc4)C3)CC2)c1`, for which the INHIBITION is recorded as -29%.

For `CN(C)C(=O)c1coc(COc2ccccc2)n1`, the INHIBITION was 19.4%.

Consider `COC[C@@H]1CCC[C@]12CN(Cc1ccco1)CCO2`, for which the INHIBITION is recorded as 8.67%.

On to `CN(C)CCNc1c(-c2ccccc2)c(=O)c1=O`, for which the INHIBITION was -20.1%.

For the compound `Cc1nc(CN(C)C2CCCN(c3cccnn3)C2)nc2ccccc12` (stereo unspecified), the INHIBITION is on record as 47%.

Consider `CC(C(=O)N1CCCN(Cc2ccc(C#N)cc2)CC1)n1cccn1` (stereo unspecified), for which the INHIBITION is recorded as 19.583%.

On to `Cc1ncc(CN2CCCN(Cc3noc(C4CC4)n3)CC2)s1`, for which the INHIBITION was -36.1%.

With `O=S(=O)(c1cccs1)N1CCCC2(COCCN(c3cccnc3)C2)C1` (stereo unspecified), the INHIBITION is recorded as 82.3%.

For the compound `N#Cc1ccc(N2CCC3(CC2)CC(OCc2cccnc2)CO3)cc1` (stereo unspecified), the INHIBITION worked out at 58.5%.

Turning to `CC(C)c1nc2c(n1C)CCN(Cc1nc(-c3ccco3)no1)C2`, the INHIBITION is reported as 7.08%.

Consider `CC(=O)N1CCCN(C(C(=O)O)c2ccc(C)cc2C)CC1` (stereo unspecified), for which the INHIBITION was 41.3%.

As to `Cc1cc(N2CCCC2)nc(CNS(=O)(=O)Cc2ccccc2)n1`, the INHIBITION is reported as 81%.

With `Cc1ccc(NCc2ccc(C#N)cc2)cc1-n1cnnn1`, the INHIBITION was 14.3%.

Take `CCOC(=O)[C@@H]1[C@H]2CN(C(=O)OC)CCN2C[C@H]1c1ccccc1`: the INHIBITION came out at -43.6%.

For `O=c1n(Cc2cccc(F)c2)nc2ncccn12`, the INHIBITION amounted to -31.7%.

With `CCOc1ccc(C(=O)N(C)C)cc1NC(=O)c1ccsc1`, the INHIBITION stood at -20.7%.

Turning to `CCN(Cc1cn(CC2CCNCC2)nn1)CC1CCCO1` (stereo unspecified), the INHIBITION was -16.3%.

For the compound `CN(C)c1ncc(-c2ccc(C(N)=O)cc2)c(C2CNCCO2)n1` (stereo unspecified), the INHIBITION was -28.9%.

Take `COc1cc2c(nn1)CCN(Cc1nnc(Cc3ccccc3)o1)C2`: the INHIBITION came to 88.5%.

With `CN(CCCNC(=O)C1CCc2cn[nH]c2C1)c1ccc(F)cc1` (stereo unspecified), the INHIBITION worked out at 31.2%.

For `CS(=O)(=O)c1ccc(CNC(=O)N2CCC(CO)CC2)cc1`, the INHIBITION is recorded as 17.4%.

With `Cc1noc(C)c1-c1cc(CCC2CN(CCC(N)=O)CCO2)ncn1` (stereo unspecified), the INHIBITION worked out at -2.2555%.

As to `O=C(c1ccoc1)N1CC[C@@H]2O[C@@H](COCc3ccccn3)CC[C@@H]21`, the INHIBITION was 53.2%.

On to `Cc1cc(S(=O)(=O)Nc2onc(C)c2C)c(C)s1`, for which the INHIBITION stood at 4.1%.

In the case of `CCOCc1cccc(NCc2c[nH]nc2-c2cccnc2)c1`, the INHIBITION was found to be 49.1%.

With `CN(C)S(=O)(=O)N1CCC(c2ccncc2)CC1`, the INHIBITION was -33.4%.

On to `COc1c(C)cnc(CN2CCOC(Cn3nc(C)cc3C)C2)c1C` (stereo unspecified), for which the INHIBITION was -21.7%.

Consider `CCOCC(=O)N1C[C@@H]2CC[C@H]1CN(C(=O)c1ccncc1)C2`, for which the INHIBITION is -30.7%.

As for `Cc1cc(NC2CCc3ncnn3C2)n2nc(C(F)(F)F)nc2n1` (stereo unspecified), the INHIBITION was 26.9%.

With `Cc1cc(N)nc(C2(C)CCCN2C(=O)c2cnccn2)n1` (stereo unspecified), the INHIBITION was determined as 17.1%.

Take `Cc1cc(C)c2c(OCC(=O)NC(C)C)nn(C)c2n1`: the INHIBITION was 37.1%.

On to `Fc1cnc(N2CCO[C@H]3CN(CC4CCOC4)C[C@H]32)nc1` (stereo partly specified), for which the INHIBITION stood at 43.1%.

Regarding `COc1cc(C2SCC(=O)Nc3[nH]ncc32)cc2c1OCO2` (stereo unspecified), the INHIBITION is recorded as 30.2%.

In the case of `Cc1ccc(C(NC(=O)C2CC2)c2cccc(S(C)(=O)=O)c2)cc1` (stereo unspecified), the INHIBITION stood at 52.5%.

Regarding `CN(C)Cc1nn(C)c2c1CN(C(=O)c1ccc[nH]1)C2`, the INHIBITION is given as -4.02%.

Take `CCS(=O)(=O)c1ccc(N2CCC(NC(=O)CC3CCCC3)CC2)cc1`: the INHIBITION is 60.1%.

In the case of `CC(C)(C)c1nnc2n1C(C(=O)N1CCCC1)CC2` (stereo unspecified), the INHIBITION came out at 21.7%.

Consider `CC(=O)N[C@@H]1CN(C(=O)c2csc(C(C)C)n2)C[C@H]1C(C)C`, for which the INHIBITION is 9.87%.

As for `CC(C)CC(=O)N1CCCn2cnc(CNS(C)(=O)=O)c2C1`, the INHIBITION is recorded as -3.33%.

Regarding `CC(C)c1nnc(NC(=O)C2CSCN2C(=O)C2CCC2)s1` (stereo unspecified), the INHIBITION turned out to be 61.2%.

Regarding `N#Cc1cccc(N2CC3(CCN(C(=O)NC4CC4)C3)CC2=O)c1` (stereo unspecified), the INHIBITION came out at 33.4%.

For the compound `O=C1CC2(CCCCN2CC2CC2)CN1c1ccccc1` (stereo unspecified), the INHIBITION is on record as -31.4%.

Regarding `CCSCCn1cc(-c2nccs2)nn1`, the INHIBITION is listed as -17.5%.

The values are drawn from ChEMBL document CHEMBL4513216, “Probing the Open Global Health Chemical Diversity Library for Multistage-Active Starting Points for Next-Generation Antimalarials” (ACS Infect Dis, 2020).
